# Data: the emibetuzumab library of Makowski et al. (2022)
# This is one part of the list. No count for the full screen is at hand.
# B1: VH:VL chains; a variant is named by its letters at X, in order (parent)
# chain 1: QVQLVQSGAEVKKPGASVKVSCKASGYTFTDYXMHWVRQAPGQGLEWMGXVNPNXXXTTYNQKFEGRVTMTTDTSTSTAYMELRSLRSDDTAVYYCARXNXLDXWGQGTTVTVSS
# chain 2: DIQMTQSPSSLSASVGDRVTITCSVSSSVSSIYLHWYQQKPGKAPKLLIYSTSNLASGVPSRFSGSGSGTDFTLTISSLQPEDFATYYCQVYSGYPLTFGGGTKVEIK
# Variants of: B1
# Assay: yeast display scFab, FACS + sequencing
# Settings: with MET
# Method in brief: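 A heavy-chain CDR mutant scFab library on yeast was enriched magnetically with HGFR-Fc-coated Protein A beads for two rounds and then by FACS after labelling with 1 nM HGFR-Fc and anti-Myc in PBSB with 1% milk for 3 h at room temperature, gating the top 50% antigen-positive cells. Antigen binding was judged positive if a sequence turned up in both antigen-positive deep-sequencing samples and negative if it turned up only in the input.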
row,Variant,antigen binding call
1,DGTKSYGV,no binding
2,VTGGDDWV,no binding
3,FAEGAAAV,no binding
4,FKTGGAAV,binds
5,YTTGGAAV,no binding
6,FKTKSDAV,no binding
7,DKTGDAAV,no binding
8,FKTESAAV,binds
9,AKTKSDVA,no binding
10,DATGGDVY,no binding
11,VAEKGDWY,no binding
12,FRTGDSVD,binds
13,FRTGDSWD,binds
14,FATTDSVD,no binding
15,FGKEDSVD,no binding
16,YARADDVA,no binding
17,VEAGDSSS,no binding
18,VKAGDSSS,binds
19,YRRKGSSS,binds
20,YRAGDSSS,binds
21,VKAGDAWS,no binding

row,Variant,antigen binding call
1,YRAKGSSS,binds
2,FGAKGSSS,no binding
3,SEGTSAVF,no binding
4,DTKAASSS,no binding
5,DKERGDLV,no binding
6,DTRTAYGF,no binding
7,YRAKSSSS,binds
8,YRAEGSSS,binds
9,VKGRADVF,no binding
10,ARGKASSY,no binding
11,YRGGDSSY,binds
12,YRGGDDLY,no binding
13,YAGGDFAY,no binding
14,DRGGDDWY,no binding
15,YRGGDSAY,binds
16,DREEGSSY,no binding
17,YRAGGSSY,binds
18,DRGGDDVY,no binding
19,DRREGYGA,no binding
20,DTTRDDSD,no binding
21,VTTKSDWV,no binding

row,Variant,antigen binding call
1,AGKGGFAY,no binding
2,VEARNDWA chain 1 M81I,no binding
3,YETKGDWD,no binding
4,VETKGDWD,no binding
5,YRRGGAWD,binds
6,FRRGGAWD,binds
7,AETKGDWD,binds
8,YRRRGAWD,binds
9,DTEGGSAS,no binding
10,DEGGTAVV,no binding
11,DGARNAAA,no binding
12,DEGGTAGV,no binding
13,DEGGTDLD,no binding
14,DATEDDSA,no binding
15,YRRRGDWD,binds
16,YRRRGDWY,binds
17,YTKRGDWD,no binding
18,YTRGADWY,no binding
19,FRRRGDWY,no binding
